We go through 100 compounds from PubChem BioAssay AID602410 (Johns Hopkins Ion Channel Center, 2012).

The whole screen tested about 340,000 compounds, of which about 2,800 (0.82%) were called active.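 How the source made its calls: active means B-score under library mean minus 4 SD, starting fluorescence ratio at most library mean plus 5 SD; inactive means the rest.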 The list comes from a sample in which actives are over-represented; it also holds similar structures and randomly drawn compounds.

The target of this test is Potassium channel subfamily K member 3 (Homo sapiens) (UniProt O14649). Put plainly: human KCNK3 channel inhibitors, primary screen, CHO cells, FluxOR thallium flux, B-score (AID 602410).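 On B-score: more negative B-score means stronger inhibition of thallium flux through KCNK3.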 To be noted: FluxOR fluorescence, at 10 µM; stronger effect = lower value.
Chain of Potassium channel subfamily K member 3 (Homo sapiens) (O14649 whole entry, looked up): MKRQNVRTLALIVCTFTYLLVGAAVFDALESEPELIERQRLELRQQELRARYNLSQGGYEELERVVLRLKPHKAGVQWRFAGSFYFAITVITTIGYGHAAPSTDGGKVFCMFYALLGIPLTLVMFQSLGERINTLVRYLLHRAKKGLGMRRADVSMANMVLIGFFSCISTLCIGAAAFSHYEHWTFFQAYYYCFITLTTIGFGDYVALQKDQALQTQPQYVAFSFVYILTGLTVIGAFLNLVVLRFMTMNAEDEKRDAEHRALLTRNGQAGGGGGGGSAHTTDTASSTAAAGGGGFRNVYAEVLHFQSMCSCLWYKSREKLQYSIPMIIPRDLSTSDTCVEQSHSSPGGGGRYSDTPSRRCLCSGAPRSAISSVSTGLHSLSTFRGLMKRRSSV
For the compound `COc1cc(Cl)c(S(=O)(=O)N2CCN(Cc3ccc4c(c3)OCO4)CC2)cc1Cl`, the B-score was -11.5 (active). Next, `CCOCc1c(C(=O)N2CCN(Cc3ccc(Br)s3)CC2)oc2ccccc12`: “inactive”; `CCOC(=O)c1cc(=O)c2ccc(OCc3ccccc3)cc2o1`: “inactive”. With `CCCC(=O)Nc1cccc(NC(=S)NC(=O)C(C)Oc2ccc(Cl)cc2Cl)c1` (stereo not given) the entry was “inactive”. Next, `CC(C)N(Cc1nc(-c2ccc3c(c2)OCO3)no1)CC1CCC(=O)N1` (stereo not given): “inactive”; `C=CCSc1nnc(N2C(=O)C(O)=C(C(=O)c3ccco3)C2c2ccc(F)cc2)s1` (stereo not given): -10.6 (active); `O=C(Nc1ccccc1C(=O)N1CCCCC1)c1ccco1`: “inactive”.

As for `CCN1CCN(C(=O)Cn2nc(C)n3c(cc4c(OC)cccc43)c2=O)CC1`, the B-score entry is “inactive”. Regarding `Cc1ccccc1NC(=O)Nc1ccccc1N1CCCCC1`, the B-score entry is “inactive”. Turning to `CC(=O)N1CCCc2cc(S(=O)(=O)N3CCCC(C(=O)N4CCN(c5cccc(Cl)c5)CC4)C3)ccc21` (stereo not given), the B-score is -9.62 (active).

As for `CC(=O)c1cccc(NC(=O)CN2C(=O)c3cccnc3Oc3ccc(Cl)cc32)c1`, the B-score entry is “inactive”. As to `C[C@H](O)[C@@H]1C(=O)N2CCc3ccc(N4CCOCC4)cc3[C@@H]2C[C@@H]1N(C)C(=O)C(C)(C)C`, the B-score entry was “inactive”. With `COc1ccccc1-c1c(C#N)c(N)nc2c1CCC2` the entry was “inactive”; with `CCOc1ccc(CCNC(=O)COC(=O)c2ccc(F)c(S(=O)(=O)N3CCOCC3)c2)cc1OCC`, “inactive”; with `C=CCSc1nsc(NC(=O)Nc2cccc(C(C)=O)c2)n1`, -9.78 (active). With `CC(=O)OCC(=O)C1(O)CCC2C3CC(C)C4=CC(=O)CCC4(C)C3C(O)CC21C` (stereo not given) the entry was “inactive”. Next, `Cc1ccc(C(=O)N/N=C\c2cc(Br)c(Br)o2)cn1`: “inactive”. `COc1ccc(Oc2cn[nH]c2-c2ccc(OC)cc2O)cc1`: the B-score entry was “inactive”. As for `C=CCn1cc(Cl)cc(C(=O)Nc2ccccc2)c1=O`, the B-score result was “inactive”. With `CCOC(=O)CSc1nc2c(sc(=S)n2CCc2ccccc2)c(=O)n1Cc1ccco1` the figure was -9.18 (active); with `CCCn1nnc(NC(=O)COc2ccc(CC)cc2)n1`, “inactive”; with `Cc1ccc(NC(=S)N2CCCC(c3ccccc3)=N2)cc1`, -8.89 (active). With `CCc1cccc(NC(=O)C2CCCN(S(=O)(=O)c3ccc4[nH]c(=O)ccc4c3)C2)c1` (stereo not given) the entry was “inactive”. Next, `Cc1cc2c(=O)n(CC(=O)NCC(=O)Nc3ccc(C(C)C)cc3)cnc2s1`: “inactive”; `O=C(c1cc(-c2ccc(O)cc2)on1)N1CCOCC1`: “inactive”; `CCC(C)(C)n1nnnc1C(c1ccc(OC)c(OC)c1)N1CCN(C(=O)c2ccco2)CC1` (stereo not given): “inactive”. Regarding `COc1ccc(-c2c(NC(=O)c3ccco3)oc3ccc(Cl)cc3c2=O)cc1`, the B-score entry is “inactive”. With `CCc1ccc(C(=O)CSc2nnc(C)c(=O)[nH]2)cc1` the entry was “inactive”; with `CC(O)c1nc2ccccc2n1Cc1ccc([N+](=O)[O-])cc1` (stereo not given), “inactive”. `Cc1ccc(C(CNC(=O)Nc2ccccc2)N2CCN(C)CC2)cc1` (stereo not given): the B-score result was “inactive”. Next, `Cc1cccc(C)c1N1CCN(S(=O)(=O)N2CCCCC2)CC1`: -11.9 (active); `N[C@@H](Cc1ccccc1)C(=O)N1CCC(C(=O)NCC(=O)Nc2ccc(F)cc2)CC1`: “inactive”; `CC(=O)N(C1=C(Cl)C(=O)c2ccccc2C1=O)c1ccc(C(=O)O)cc1`: -11 (active). With `N/C(=N\OC(=O)CCn1cccc(C(F)(F)F)c1=O)c1ccc(OC(F)(F)F)cc1` the entry was “inactive”; with `O=C(OCC(O)C(O)COC(=O)c1ccccc1)c1ccccc1` (stereo not given), “inactive”.

As to `CCNC(=O)CC1C(=O)N(c2ccc(OC)cc2)C(=O)N1CCOC` (stereo not given), the B-score entry was “inactive”. Next, `CCc1ccc(-n2c(=S)sc3c(=O)n(-c4ccccc4OC)c(=S)[nH]c32)cc1`: -11 (active); `COCCNC(=O)Cn1cc(C(=O)c2cccs2)c2ccccc21`: “inactive”; `CCOc1ccc(OCCSc2nc3ccccc3n2CC(=O)O)cc1`: “inactive”. With `CC(C)OCCCNC(=O)c1ccc(C2SCC(=O)N2Cc2ccco2)cc1` (stereo not given) the entry was “inactive”. With `COc1ccc(C2NCCCC2c2ccccc2)cc1` (stereo not given) the entry was “inactive”; with `COc1ccc(-c2cc(C(=O)N(C)Cc3ccc(OC)c(OC)c3OC)c3ccccc3n2)cc1OC`, “inactive”; with `Cc1nc(N2CCN(c3ccccn3)CC2)c2c(C)c(C(=O)Nc3ccc(F)c(Cl)c3)sc2n1`, -12 (active). Regarding `O=[N+]([O-])c1cccc(C=NN=Cc2ccccc2O)c1`, the B-score result is “inactive”.

For `Cc1ccc(NC(=O)CCCNC(=O)c2ccc(Cl)cc2)cc1S(=O)(=O)N1CCOCC1`, the B-score entry was “inactive”. Next, `COc1ccc(N2CCN(S(=O)(=O)c3ccc4c(c3)NC(=O)C(C)C(=O)N4)CC2)cc1` (stereo not given): “inactive”; `C=CCc1cc(S(=O)(=O)c2ccc(O)c(CC=C)c2)ccc1O`: -11 (active); `CC(C)Oc1ccc(C2NC(=O)NC2=O)cc1` (stereo not given): “inactive”. Take `O=S(=O)(NC1CCCCC1N1CCN(c2ccccc2F)CC1)c1ccccc1` (stereo not given): the B-score is -9.12 (active). With `CN(c1ccccc1)S(=O)(=O)c1cccc(NC(=O)Cc2c(F)cccc2Cl)c1` the entry was “inactive”; with `Cc1cc(F)ccc1S(=O)(=O)Nc1ccc(C(=O)N(C)Cc2ccco2)cc1`, “inactive”. Regarding `COc1ccccc1N1CCN(c2nc(C)cc(=O)[nH]2)CC1`, the B-score entry is “inactive”. With `C#CC(C)(C)NC(=O)c1cnc(-c2ccccc2)nc1-c1ccccc1` the entry was “inactive”. Regarding `CN(C)S(=O)(=O)c1cccc(NC(=O)Cc2ccsc2)c1`, the B-score result is “inactive”. Next, `CCn1c(CSc2nncn2-c2ccc(OC)cc2)nc2cc(S(=O)(=O)N(C)C)ccc21`: “inactive”. As for `Cc1nc(=O)c(-c2ccccc2)c(C)n1-c1ccc(Br)cc1`, the B-score entry is “inactive”. Take `COCCCNC(=O)CCc1nc2cccnc2n1Cc1ccc(OC)cc1`: the B-score entry was “inactive”.

`COc1ccc(C(c2nnnn2C2CCCCC2)N2CCN(c3ccccc3F)CC2)cc1` (stereo not given): the B-score result is “inactive”. Next, `c1ccc2c(NCC3CCCO3)nc(-c3ccncc3)nc2c1` (stereo not given): “inactive”.

On to `N#Cc1cccc(NC(=O)COC(=O)c2ccccc2C(=O)c2ccc(Cl)c([N+](=O)[O-])c2)c1`, for which the B-score was -11.8 (active). In the case of `COc1ccc(S(=O)(=O)NCCCCOc2ccc(Cl)cc2)cc1`, the B-score was -9.65 (active). As to `COc1ccc(C(C)=O)cc1CN1C(=O)NC2(CCCCC2C)C1=O` (stereo not given), the B-score result is “inactive”. `CCCCCCCCCCCCN1C(=O)CSC1c1cccnc1` (stereo not given): the B-score is -18.4 (active).

Take `Cc1cccc(-c2nc3ccc(C(=O)NCCN4CCN(C)CC4)cc3nc2-c2cccc(C)c2)c1`: the B-score is -9.46 (active). As to `O=C(Nc1ccccc1N1CCCC1)c1ccc(F)c(S(=O)(=O)N2CCOCC2)c1`, the B-score entry was “inactive”.

Turning to `COc1ccccc1Oc1ccc(N2CC(C(=O)OCC(=O)c3ccc(F)cc3)CC2=O)cc1` (stereo not given), the B-score entry is “inactive”. On to `Cc1cccc(N(Cc2ccccc2)C(=O)c2cc(S(=O)(=O)N3CCOCC3)ccc2F)c1`, for which the B-score result was “inactive”. On to `COc1cc(C(=O)Nc2oc(-c3ccccc3)c(-c3ccccc3)c2C#N)cc(OC)c1OC`, for which the B-score was -10.4 (active). For the compound `COc1cccc(C(=O)Nc2cc3c(cc2Br)OCCCO3)c1`, the B-score result was “inactive”.

On to `Cc1ccc(NC(=O)COc2ccc(/C=N\NC(=O)c3cccnc3)cc2)cc1C`, for which the B-score result was “inactive”. Next, `COc1cccc(CNc2nc(C(F)(F)F)nc3ccccc23)c1`: -9.39 (active); `Clc1ccc(-c2cc(C3CCNCC3)[nH]n2)c(Cl)c1`: “inactive”; `CC1(C)Cc2c(sc(NC(=O)C(=O)N3CCOCC3)c2C#N)CO1`: “inactive”. Next, `CCOc1c(Br)cc(/C=C2\C(=O)N(CCC#N)N=C2C)cc1OC`: “inactive”; `Fc1ccc(Cn2nnnc2C(c2cccs2)N2CCCCCC2)cc1` (stereo not given): “inactive”; `CSc1cccc(NC(=O)C2CCCN2S(=O)(=O)c2ccc3c(c2)CCC(=O)N3)c1` (stereo not given): “inactive”.

Turning to `COC(=O)CN1C(=O)[C@H]2[C@@H](/C=C/c3ccccc3)N3C(=O)CN(CC4CC4)C(=O)[C@@]3(Cc3ccccc3)[C@H]2C1=O`, the B-score entry is “inactive”.

Consider `COc1cc(CNCc2ccc(OC)c3ccccc23)cc(OC)c1OC`, for which the B-score result is “inactive”. Next, `CCCc1cc(=O)[nH]c(SCC(=O)N2CCN(S(=O)(=O)c3ccc(C)cc3C)CC2)n1`: “inactive”; `Cc1ccc(S(=O)(=O)N(CC(O)CN2C(=O)NC(C)(C)C2=O)c2cccc([N+](=O)[O-])c2)cc1` (stereo not given): “inactive”. For the compound `Cc1ccc(OCCOc2cccc(/C=N/NC(N)=O)c2)cc1`, the B-score entry is “inactive”. On to `Cc1csc2nc(O)c(C(=O)NCCN3CCOCC3)c(=O)n12`, for which the B-score result is “inactive”. For `COc1cc(NC(=O)c2cccs2)ccc1NC(=O)c1ccccc1Cl`, the B-score entry was “inactive”. For `CC1(c2ccccc2)NC(=O)N(CC(=O)Nc2cc(Cl)ccc2N2CCOCC2)C1=O` (stereo not given), the B-score result is “inactive”. Turning to `CN1CCN(CCCNC(=O)c2cc3c(=O)oc4ccccc4c3s2)CC1`, the B-score result is “inactive”. Regarding `NC(=O)C1CCN(C(=O)CC2C(=O)NCCN2Cc2cccc(Oc3ccccc3)c2)CC1` (stereo not given), the B-score result was “inactive”.

As for `COc1ccc(C(C)=O)cc1COc1ccc(Cl)c(C)c1`, the B-score is -10.4 (active). For the compound `COc1ccc(CNC(=O)CNC(=O)c2sc3ccccc3c2Cl)cc1OC`, the B-score entry was “inactive”. For `O=C(OCN1C(=O)c2ccccc2C1=O)/C(=C\c1ccco1)NC(=O)c1ccccc1`, the B-score result is “inactive”. Next, `CCNC(=O)CC1C(=O)N(c2ccc(OC)cc2)C(=S)N1CCc1ccncc1` (stereo not given): “inactive”; `CC(C)N(C(=O)CN1CCN(S(=O)(=O)c2ccc(Br)s2)CC1)C(C)C`: “inactive”. On to `Cc1cccc(C)c1N1CCN(S(=O)(=O)N2CCOCC2)CC1`, for which the B-score result is “inactive”. Next, `CCOC(=O)Cc1csc(NC(=O)CSc2nnc(-c3cccnc3)n2Cc2ccco2)n1`: “inactive”. With `Cc1cc(C=O)c(C)n1-c1ccc(NC2CCCCC2)c([N+](=O)[O-])c1` the figure was -13.4 (active); with `COc1ccccc1N(CC(=O)N1CCCCC1)S(=O)(=O)c1ccccc1`, “inactive”; with `COc1cc(C(c2c(NC(=O)c3ccco3)sc(C)c2C)N2CCOCC2)cc(OC)c1OC` (stereo not given), “inactive”.

Take `O=C(Nc1ccccc1N1CCCC1)c1ccc2ccccc2c1`: the B-score is -8.97 (active). Next, `COc1ccc(Cl)cc1NC(=O)NCC1CCN(Cc2ccccc2F)CC1`: “inactive”. With `O=C(NCCCN1CCOCC1)c1ccc2c(c1)N(Cc1cccc(F)c1)C(=O)c1ccccc1S2` the entry was “inactive”; with `CCn1c(SCC(=O)NC2CCCC2)nnc1-c1ccoc1C`, “inactive”.
